From PubChem BioAssay (NCI)
This is part of a sample that, as a whole, favours compounds with a hit. Of some 83,000 tested, about 20% had one in any assay.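 Values shown are percent growth following 48 h exposure of cells in 96-well plates to a single concentration of compound; below 10 was considered active.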 The source made the active and inactive calls.

system: K-562 leukemia; test: NCI-60 one-dose screen, 48 h (100 = growth as untreated, 0 = no growth, -100 = all killed); settings: 10 µM unless noted

Row | Structure (SMILES) | growth
1 | CCN(CC)CCOc1ccc(/C(=C(\C)Cc2ccc(OC)cc2)c2ccc(OC(=O)NCc3ccccc3)cc2)cc1 | -51% (active)
2 | C=C1C(=O)O[C@H]2[C@H]1CC/C(COC(=O)NCc1ccc(Cn3c(=O)sn(-c4ccc(I)cc4)c3=O)cc1)=C\CC[C@@]1(C)O[C@@H]21 | 7.33% (active)
3 | O=c1oc2ccccc2cc1-c1nn(-c2ccccc2)cc1-c1nn[nH]n1 | 103% (inactive)
4 | O=c1oc2c(cc1-c1ccccc1)c(=O)[nH]c1ccccc12 | 89.2% (inactive)
5 | CC1=C(Cl)C(=O)c2cc(C)ccc2C1=O | 102% (inactive)

system: MALME-3M melanoma; test: as above; settings: 10 µM unless noted

Row | Structure (SMILES) | growth
6 | O=c1oc2c(cnc3ccccc32)cc1-c1cccc(Cl)c1 | 103% (inactive)
7 | CCOC(=O)c1c(C)nc2c(c1N)C(=O)C(=O)N2Cc1ccc(OC)cc1 | 58.7% (inactive)
8 | CCNC(=O)N1CCc2c(Br)c3c(c(OC)c2C1Cc1ccc(OC)cc1)OCO3 (stereo not given) | 33.8% (inactive)
9 | COc1cc2c(c(OC)c1OC)CCC(c1cccc(C(=O)Nc3ccc(Br)cc3)c1)O2 (stereo not given) | 72.3% (inactive)
10 | OC1CSSC1Cn1cnc2c(Nc3ccc(OCc4cccc(F)c4)c(Cl)c3)ncnc21 (stereo not given) | -5.08% (active)
11 | Cc1ccc(OCCOCCOCCOc2ccc(C)n(O)c2=S)c(=S)n1O | 47% (inactive)
12 | C=CN(C(=O)N1CCN(c2cc3c(cc2F)c(=O)c(C(=O)O)cn3C2CC2)CC1)c1nc(-c2ccc(Cl)cc2)cs1 | 89.9% (inactive)
13 | C#CCOc1cccc(Nc2ncnc3cc(NC(=O)CCl)ccc23)c1 | -73.4% (active)
14 | Cc1nc2ccccc2c(/C=C/c2ccc(F)cc2)c1C(=O)/C=C/c1ccccc1 | 31.1% (inactive)
15 | COc1cc(/C=C/C(=O)N2CCN(C(=O)c3cc(OC)c(OC)c(OC)c3)CC2)ccc1OCCCOc1cc2c(cc1OC)C(=O)N1CCC[C@H]1C=N2 | -58.6% (active)
16 | O=C(NC1CCC(Br)CC1)C1CCCC(S(=O)(=O)NC2CCCCC2)C1 (stereo not given) | 19.5% [25 µM] (inactive)
17 | COc1cc(/C=C/c2cn[nH]c2-c2ccc(C)cc2)cc(OC)c1OC | 52.3% (inactive)
18 | COc1ccc(C/C(C)=C(\c2ccc(Cl)cc2)c2ccc(OCCN3CCCC3)cc2)cc1 | 93.5% (inactive)
19 | CN(C)Cc1ccc(NC(=O)c2cncc(C#Cc3cnc(N)c4ncccc34)c2)cc1C(F)(F)F | -6.72% (active)
20 | COC(=O)c1c(C)nc(C)c2c1C(=O)C=C(NCc1ccccc1)C2=O | -1.94% (active)
21 | N#CSc1c[nH]c2ccc(/C=C/C(=O)/C=C(O)/C=C/c3ccc4[nH]cc(SC#N)c4c3)cc12 | 20.7% (inactive)
22 | Cc1ccc(-c2nc(SCC(=O)N3CCN(c4cc5c(cc4F)c(=O)c(C(=O)O)cn5C4CC4)CC3)nc(Cl)c2C#N)cc1 | 106% (inactive)
23 | COC(=O)/C=C1/SC(=NCc2ccccc2)N(CCc2c[nH]c3ccccc23)C1=O | 108% (inactive)
24 | C=C(C)[C@@H]1CC[C@]2(C(=O)N3CCN(C)CC3)CC[C@]3(C)[C@H](CC[C@@H]4[C@@](C)(CCC(=O)O)[C@H](C(=C)C)CC[C@]43C)[C@@H]12 | 87% (inactive)
25 | Nc1[nH]nc2nc(-c3ccccc3)n3c4ccccc4nc3c12 | 108% (inactive)
26 | CN1CCOCCN(C)Cc2ccc3ccc(cc3c2)CN(C)CCOCCN(C)Cc2ccc3ccc(cc3c2)C1 | 68.8% (inactive)
27 | COc1ccc(/C=N/Nc2c3ccccc3nc3ccccc23)cc1 | 105% (inactive)
28 | C=C1C(=O)O[C@H]2[C@H]1CC/C(CNC(=O)Cc1c[nH]c3ccccc13)=C\CC[C@@]1(C)O[C@@H]21 | 14.2% (inactive)
29 | COc1ccc2c(c1)CC[C@@H]1[C@@H]2CC[C@]2(C)c3c(cc(C#N)c4c3sc3ccccc34)C[C@@H]12 | 108% (inactive)
30 | O=C(c1c[nH]c2ccccc12)c1n[nH]c(=S)n1-c1ccc([N+](=O)[O-])cc1 | 106% (inactive)
31 | Cc1c2cnccc2c(C)c2c1c1cc(CO)ccc1n2C | -87.6% (active)
32 | COc1cc(-c2nccc3[nH]c(-c4cccc5[nH]ccc45)nc23)cc(OC)c1OC | 56% (inactive)
33 | Clc1ccc(-c2nc(C(Cl)Cl)nc3cc(-c4ccccc4)nn23)cc1 | 46.4% (inactive)
34 | CC1=Nc2cnc(Nc3ccc(N4CCCCC4)cc3)nc2Nc2ccccc21 | 88.5% (inactive)
35 | CN(C)c1ccc([C@@H](C(=O)Nc2cccc([N+](=O)[O-])c2)N(C(=O)c2cc3ccccc3[nH]2)c2cccc([N+](=O)[O-])c2)cc1 | 96.5% (inactive)
